# CYP2C9 inhib – human CYP2C9 inhibition | P11712 | CYP2C9 Supersomes, luciferin-H conversion, luminescence | inhibition, % at 5 µM | actives 20% (n = 96,000) | AID 777;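 active = blocking of liver enzyme CYP2C9 beyond about 50% at 5 µM, limit read from the data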
# hDAT+cocaine – modulates human dopamine transporter uptake under cocaine; LLC-PK1 hDAT cells, [14C]-dopamine uptake with cocaine IC80; actives deviate in either direction; B-score at 10 µM; actives 1.3% (n = 110,000); AID 449768;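 active = Z score or B-score, a plate-position-corrected score, falls beyond the plate's 99.7% confidence bounds, in either direction; inactive = both scores lie inside the 99.7% bounds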;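 also: scored against the spread of the other compound wells on the same plate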
# CYP2C19 inhib – blocks human cytochrome P450 2C19; AID 778; inhibition, % at 5 µM; actives 21% (n = 96,000); CYP2C19 Supersomes, luciferin-H EGE luminescence, 30 min; P33261;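 active = CYP2C19 inhibition above a set limit at 5 µM in the primary screen, cut at about 50% in these data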;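 also: plate controls were negative control wells for no effect and 2.5 mM tranylcypromine positive control for full effect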
# Target sequence (P33261 whole entry, looked up): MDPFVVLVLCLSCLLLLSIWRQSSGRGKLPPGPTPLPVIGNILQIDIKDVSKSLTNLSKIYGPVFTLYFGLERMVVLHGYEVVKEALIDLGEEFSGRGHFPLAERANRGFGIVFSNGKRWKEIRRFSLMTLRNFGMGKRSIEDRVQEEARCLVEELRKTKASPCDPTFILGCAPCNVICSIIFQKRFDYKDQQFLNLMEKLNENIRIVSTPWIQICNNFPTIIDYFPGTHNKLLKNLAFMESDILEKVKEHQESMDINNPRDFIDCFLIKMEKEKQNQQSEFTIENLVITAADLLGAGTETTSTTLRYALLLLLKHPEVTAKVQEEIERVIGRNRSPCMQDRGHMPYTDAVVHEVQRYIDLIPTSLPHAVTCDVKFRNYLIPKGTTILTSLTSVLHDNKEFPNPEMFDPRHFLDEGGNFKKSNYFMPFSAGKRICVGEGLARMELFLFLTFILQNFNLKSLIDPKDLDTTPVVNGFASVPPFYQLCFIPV
# CYP2C9 act – activators of human CYP2C9; activation factor at 5 µM; actives 1.4% (n = 96,000); P11712; AID 1024; recombinant CYP2C9, luciferin-H conversion, luminescence; active compounds read high; factor 1 = untreated enzyme, 0 = blocked;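 active = activation factor of 2 or more for CYP2C9 at a 5 µM dose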;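 also: 0 = sulfaphenazole-blocked wells and 1 = vehicle-only wells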
# D1 mod – allosteric modulators of human D1 dopamine receptor; P21728; HEK293 D1, CRE-luciferase, dopamine EC30 potentiation; actives deviate in either direction; B-score at 10 µM; actives 5.9% (n = 58,000); AID 641;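 active = luminescence count or its row- and column-corrected plate score outside the 99.7% band of the plate's sample wells, on either side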
# CYP2C19 act – activators of human cytochrome P450 2C19 | AID 1025 | 96,000 tested, under 10 active | recombinant CYP2C19, luciferin-H EGE luminescence; active compounds read high; 0 = fully inhibited enzyme, 1 = untreated enzyme | activation factor at 5 µM;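 active = activation factor of at least 2 at 5 µM in the primary screen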;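 also: 0 = wells with 2.5 mM tranylcypromine and 1 = vehicle-only wells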
# * hit, by the source's call; / = no result given. A selection: hits, their analogues and other compounds. The true share with any hit is near 28%.
SMILES,CYP2C9 inhib,hDAT+cocaine,CYP2C19 inhib,CYP2C9 act,D1 mod,CYP2C19 act
COc1ccc2c(c1)CCc1c(C(=O)NCc3ccco3)noc1-2,-41,0.49,62*,1.4,1.1,0.4
COc1ccc(CCNc2oc(COc3ccc(F)cc3)nc2C#N)cc1,70*,-1.1,53*,0.3,0.5,0.5
CCCCn1c(SCC(=O)NC(C)CC)nc2ccc(N3CCOCC3)cc2c1=O (stereo not drawn),60*,/,28,0.4,/,0.7
Cc1cc2nc(-c3cccnc3SCC(=O)NCc3ccco3)[nH]c2cc1C,/,-1.5,/,/,-3.9*,/
C=CCc1ccc(OCC(O)CN2CCCCC2)c(OC)c1 (stereo not drawn),3,0.32,8,1,/,0.9
COc1ccc(C(CC(=O)NCCCN2CCOCC2)NS(=O)(=O)c2ccc(C)cc2)cc1 (stereo not drawn),-12,-0.018,-11,1.1,0.78,1.1
N#Cc1nc(COc2ccc(Br)cc2)oc1NCCCn1ccnc1,100*,/,100*,0,0.4,0
CCc1nc(C)cn1S(=O)(=O)c1cc(Cl)c(OC)cc1Cl,-8,-0.68,43,1.1,/,0.6
O=c1c2ccccc2nc(-c2ccccc2)n1Cc1ccc(Cl)cc1,82*,1,77*,0.2,/,0.2
COC(=O)c1cc(Cl)c(NS(=O)(=O)c2ccccc2)cc1OC,92*,1.1,92*,0.1,0.38,0.1
O=C(Nc1ccccc1C(F)(F)F)N1CCN(c2ccc3nncn3n2)CC1,72*,0.024,32,0.3,/,0.7
CCOC(=O)N1CCN(C(=O)CSCc2nc(-c3ccccc3C)oc2C)CC1,36,0.57,59*,0.6,-0.12,0.4
Cn1c(=O)n(CCN2CCOCC2)c(=O)c2c1nc1n2CCCN1c1ccccc1,24,/,11,0.8,0.003,0.9
Cc1ccccc1NS(=O)(=O)c1ccc(OCC(=O)N2CCCC2)cc1,-23,0.12,-18,1.2,-0.47,1.2
C[C@]12CC[C@@H]3c4ccc(O)cc4CC[C@H]3[C@@H]1CC[C@@H]2O,/,0.7,/,/,/,/
Cc1[nH]c2ccccc2c1C(=O)CSc1nc2ccccc2[nH]1,-54,-0.92,31,1.5,/,0.7
Cc1ccc(C2CC(c3cccc(C)c3)n3ncnc3N2)cc1 (stereo not drawn),57*,-0.53,96*,0.4,0.59,0
CC(C)CN(CC(C)C)C(=O)C12CCC(C)(C(=O)C1)C2(C)C (stereo not drawn),7,0.027,6,0.9,-0.18,0.9
Cc1oc(-c2ccccc2F)nc1CN1CCC(C(=O)NC2CC2)CC1,-15,0.54,-7,1.1,-0.6,1.1
O=C(CCC1CCCC1)N[C@@H](Cc1ccc(O)cc1)C(=O)O,/,0.44,/,/,/,/
COC(=O)c1cc(NS(=O)(=O)c2ccc(OC)c(OC)c2)ccc1Cl,80*,0.55,100*,0.2,0.16,0
COc1ccc(OCCNC(=S)Nc2cccc3ccccc23)cc1,-54,1.3,-4,1.5,/,1
CCOC(=O)c1[nH]c(C)c(C(=O)Nc2cc(Cl)ccc2C)c1C,-104,-0.21,-1,2*,0.24,1
NC(=O)c1oc2ccccc2c1NC(=O)c1ccco1,-266,-0.022,-13,3.7*,2.5,1.1
O=C(CCN1C(=O)c2ccccc2C1=O)Nc1ccccc1C(=O)N1CCOCC1,-42,0.98,-14,1.4,/,1.1
SMILES,CYP2C9 inhib,hDAT+cocaine,CYP2C19 inhib,CYP2C9 act,D1 mod,CYP2C19 act
Cc1cc(C(=O)OCC(=O)c2ccc3c(c2)OCCO3)c(C)o1,40,0.072,86*,0.6,/,0.1
CCC(Sc1nnc(-c2ccc(C)c(Cl)c2)n1CC)C(=O)Nc1nccs1 (stereo not drawn),44,1.8,49,0.6,-1.6,0.5
CC(C)c1[nH]nc2c1C(c1cccnc1)C(C#N)=C(N)O2 (stereo not drawn),22,1.6,36,0.8,-0.53,0.6
COc1cc(C)c(C(C)C)cc1S(=O)(=O)n1cnc(C)c1,-8,-1.6,17,1.1,0.84,0.8
CC(C)CCN(C)c1ccc(/C=N/n2cnnc2)cc1,95*,0.85,99*,0,/,0
CCOc1ccc(NC(=O)C2CCCN(S(=O)(=O)c3c(C)n[nH]c3C)C2)cc1 (stereo not drawn),/,/,/,/,-1.2,/
CCc1nc(C)cn1S(=O)(=O)c1cc(C)c(OC)c(C)c1C,-5,-0.13,62*,1,/,0.4
N#CC1=C(N)SC(N)=C(C#N)C1c1c(Cl)cccc1Cl,95*,-0.91,89*,0,/,0.1
CCc1nc(SCC(=O)c2ccc3c(c2)OCCO3)c2ccccc2n1,17,/,15,0.8,/,0.9
Cn1c(SCC(=O)N2CCN(S(=O)(=O)c3ccccc3)CC2)nc2ccccc21,-48,-0.006,30,1.5,/,0.7
CCOC(=O)C(NC(C)=O)(Nc1ccc(S(=O)(=O)Nc2ccncn2)cc1)C(F)(F)F (stereo not drawn),/,-0.63,/,/,/,/
COC(=O)C(NC(=O)c1ccco1)(Nc1ccc(Br)cn1)C(F)(F)F (stereo not drawn),16,-0.46,94*,0.8,-0.5,0.1
Cc1nc(C)c(C(=O)Nc2ccc(Oc3ccccc3)cc2)o1,17,1.7,13,0.8,-1.2,0.9
CCN(CC)c1ccc(NC(=O)CSc2nc3ccccc3c(=O)[nH]2)cc1,38,0.0062,19,0.6,0.064,0.8
CCCCC(CC)CNC(=O)c1cccs1 (stereo not drawn),91*,-0.12,88*,0.1,0.24,0.1
CC1(c2nnc(Cc3ccccc3)o2)CC(c2ccncc2)=NO1 (stereo not drawn),/,-0.53,/,/,/,/
CC(C)c1[nH]nc2c1C(Cc1ccccc1)C(C#N)=C(N)O2 (stereo not drawn),57*,1.2,95*,0.4,-0.019,0
COc1ccc(OC)c(NC(=O)Cc2coc3ccc(C)cc23)c1,44,-0.95,53*,0.6,0.25,0.5
Cn1c(COc2ccccc2)nnc1SCC(=O)c1cccc([N+](=O)[O-])c1,33,-0.49,8,0.7,/,0.9
CC1=C(C(=O)Nc2ccccc2C)C(c2cccnc2)n2nc(CCCO)nc2N1 (stereo not drawn),53*,-0.54,-15,0.5,0.18,1.2
CCCNC(=O)NC(=O)COC(=O)c1ccc(OC)c(S(=O)(=O)N2CCCc3ccccc32)c1,95*,0.18,37,0,1.7,0.6
Cc1ccc(-c2nnc(CSc3nc4cc5c(cc4cc3C)OCO5)o2)cc1,65*,-2.3,32,0.4,0.52,0.7
O=C(Nc1ccccc1C(=O)N1CCOCC1)C1CC(=O)N(C2CCCC2)C1 (stereo not drawn),-14,0.28,-16,1.1,0.25,1.2
CC1(C)CC(=O)C2=C(C1)NCN(Cc1ccc3c(c1)OCO3)C2,85*,-1.7,15,0.1,-0.1,0.9
Nc1cc(N)nc(SCc2cc(=O)oc3cc4c(cc23)CCC4)n1,-27,1.3,50*,1.3,/,0.5
